# The source made the active and inactive calls. Unless noted, no rule for the calls is given here.
# Columns and labels:
# [1] = test system: Wnt5a (protein binding on small-molecule microarray); test: Wnt5a binders on small-molecule microarray, primary screen, biophysical, 635/667 nm fluorescence (AID 1142); settings: 635 nm fluorescence, higher = more signal;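 also: fluorescence read at 667 nm with signal to noise per printed feature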
# [2] = cell viability in Huh7 cells, primary screen, cytotoxicity control for HCV replication inhibitor project, CellTiter-Glo luminescence, basal, 48 h (AID 1143); settings: Huh7 HCV replicon, higher = more signal, called active from +8 up or from −8 down;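 also: Huh7 hepatoma cells carrying a hepatitis C replication reporter with no stimulus; test concentration not given here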
# [3] = P. aeruginosa biofilm formation inhibitors, primary screen, PAO1 strain, BacTiter-Glo luminescence, LB-PBS (AID 1144); settings: 12 h, higher = more signal
# [4] = CREB reporter modulators without forskolin, primary screen, cell-based, PC12, CRE-LacZ reporter, unstimulated (AID 1145); settings: no forskolin, luminescence, 4.5 h, higher = more signal, called active from +8 up or from −8 down
# [5] = CREB reporter modulators under forskolin, primary screen, cell-based, PC12, CRE-LacZ reporter, forskolin-stimulated (AID 1146); settings: luminescence, 4.5 h, higher = more signal, called active from +8 up or from −8 down;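 also: PC12 cells with 6xCRE LacZ reporter stimulated by forskolin 10 µM; beta-galactosidase reporter signal reflecting CREB driven transcription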
# [6] = target: Streptavidin (Streptomyces avidinii) (UniProt P22629); test: streptavidin binders on small-molecule microarray, primary screen, artefact control for SMM compound annotation, biophysical, 635/667 nm fluorescence (AID 1147); settings: streptavidin binding, higher = more signal;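 also: signal reflects streptavidin binding to arrayed compounds as a control protein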
# Chain of Streptavidin (Streptomyces avidinii) (P22629 whole entry, looked up): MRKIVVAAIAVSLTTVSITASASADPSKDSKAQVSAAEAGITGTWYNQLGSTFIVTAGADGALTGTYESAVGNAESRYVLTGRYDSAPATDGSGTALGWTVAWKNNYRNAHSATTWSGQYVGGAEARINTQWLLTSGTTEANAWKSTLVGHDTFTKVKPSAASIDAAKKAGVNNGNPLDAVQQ
# [7] = small-molecule binders of probe aInhba, primary screen, biochemical, small-molecule microarray, 635/667 nm fluorescence (AID 1148); settings: higher = more signal;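 also: score merges 667nm spot fluorescence with signal-to-noise for antibody binding to printed compounds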
# [8] = target: Torsin-1A (Homo sapiens) (UniProt O14656); test: torsin A binders from cell lysate, primary screen, small-molecule microarray, wild-type, 635/667 nm (AID 1149); settings: COS7 hTOR1A-WT lysate, 635 nm fluorescence, higher = more signal
# Chain of Torsin-1A (Homo sapiens) (O14656 whole entry, looked up): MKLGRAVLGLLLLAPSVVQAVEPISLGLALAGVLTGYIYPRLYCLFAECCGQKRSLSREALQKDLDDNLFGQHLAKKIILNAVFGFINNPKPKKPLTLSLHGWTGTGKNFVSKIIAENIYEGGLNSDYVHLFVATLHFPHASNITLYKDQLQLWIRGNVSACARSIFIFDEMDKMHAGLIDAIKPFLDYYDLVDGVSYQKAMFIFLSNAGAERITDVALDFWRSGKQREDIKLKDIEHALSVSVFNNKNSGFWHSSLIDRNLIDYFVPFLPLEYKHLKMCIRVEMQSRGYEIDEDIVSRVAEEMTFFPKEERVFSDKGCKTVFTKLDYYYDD
# [9] = target: Torsin-1A (Homo sapiens) (UniProt O14656); test: small-molecule binders of mutant TOR1A in lysate, primary screen, cell lysate, small-molecule microarray, COS7 lysate, 635/667 nm fluorescence (AID 1150); settings: COS7 hTOR1A mutant lysate, 635 nm fluorescence, higher = more signal;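 also: score pools 667 nm emission and signal to noise measuring lysate protein binding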
# [10] = test system: Sonic hedgehog protein (Shh); test: small-molecule binders of Shh protein, primary screen, biochemical, small-molecule microarray, 635/667 nm fluorescence (AID 1151); settings: small-molecule microarray binding, 635 nm fluorescence; higher = more signal;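 also: Shh protein binding to compounds spotted on small-molecule microarray slides; score combines spot fluorescence intensity with signal-to-noise across triplicate slides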
# [11] = E. coli DRC41 culture turbidity changes, primary screen, E. coli filamentation inducer project, strain DRC41, OD650, 48 h (AID 1152);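 also: E. coli MC1000 strain DRC41 lacking acrAB efflux pump and sulA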; settings: E. coli DRC41 (acrAB sulA), higher = more signal, called active from +8 up or from −8 down
# [12] = small-molecule binders of probe aLefty1, primary screen, biochemical, small-molecule microarray, 635/667 nm fluorescence (AID 1153); settings: higher = more signal;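 also: score merges spot fluorescence with signal-to-noise ratio from the scanned slide images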
# [13] = PSAC antagonists in infected red cells, primary screen, cell-based, P. falciparum Indochina, OD700, 1 h (AID 1154); settings: P. falciparum Indochina infected RBC osmotic lysis, higher = more signal, called active from +8 up or from −8 down
# [14] = PSAC antagonists in infected red cells, primary screen, cell-based, P. falciparum Indochina, OD700, 2 h (AID 1155);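 also: lysis reports solute entry through the parasite surface anion channel PSAC; channel blockers reduce lysis of infected cells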; settings: P. falciparum Indochina infected erythrocytes, osmotic lysis OD700; higher = more signal, called active from +8 up or from −8 down
# [15] = osmotic lysis modulators in infected erythrocytes, primary screen, PSAC antagonist project, cell-based, P. falciparum Indochina, OD700, 3 h (AID 1156); settings: higher = more signal, called active from +8 up or from −8 down
# [16] = PSAC antagonists in infected red cells, primary screen, cell-based, P. falciparum Indochina, OD700, 18 h (AID 1157); settings: P. falciparum Indochina infected erythrocytes, osmotic lysis OD700, 18 h; higher = more signal, called active from +8 up or from −8 down
# [17] = modulators of S6 phosphorylation in cells, primary screen, cell-based, A549, cytoblot, luminescence, serum-stimulated (AID 1158); settings: A549 phospho-S6 cytoblot, 5 h, higher = more signal;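 also: serum-stimulated A549 lung adenocarcinoma cells; signal is phosphorylated S6 detected by cytoblot immunostaining with HRP secondary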
# [18] = target: NADPH oxidase 2 (Homo sapiens) (UniProt P04839); test: NOX2-dependent H2O2 signal modulators, primary screen, NOX inhibitor project, cell-based, HEK293-NOX2, PMA-stimulated, Amplex Red fluorescence (AID 1159); settings: 45 min, higher = more signal, called active from +8 up or from −8 down; also: test concentration not given here
# Chain of NADPH oxidase 2 (Homo sapiens) (P04839 whole entry, looked up): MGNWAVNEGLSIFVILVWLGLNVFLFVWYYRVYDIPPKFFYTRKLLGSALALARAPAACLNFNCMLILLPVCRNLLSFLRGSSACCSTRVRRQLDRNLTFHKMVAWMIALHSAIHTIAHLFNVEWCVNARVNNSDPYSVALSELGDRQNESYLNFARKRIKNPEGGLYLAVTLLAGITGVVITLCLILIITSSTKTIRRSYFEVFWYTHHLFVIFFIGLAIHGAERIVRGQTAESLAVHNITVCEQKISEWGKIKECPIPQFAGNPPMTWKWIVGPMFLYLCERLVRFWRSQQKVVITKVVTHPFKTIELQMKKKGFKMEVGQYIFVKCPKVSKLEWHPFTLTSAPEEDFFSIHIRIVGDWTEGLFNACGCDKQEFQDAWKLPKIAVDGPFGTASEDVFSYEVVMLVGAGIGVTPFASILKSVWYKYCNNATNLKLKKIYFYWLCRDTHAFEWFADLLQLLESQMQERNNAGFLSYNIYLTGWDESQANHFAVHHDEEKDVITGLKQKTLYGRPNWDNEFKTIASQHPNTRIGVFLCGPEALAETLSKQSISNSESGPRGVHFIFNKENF
# [19] = target: NADPH oxidase 4 (Homo sapiens) (UniProt Q9NPH5); test: NOX4-dependent H2O2 signal modulators, primary screen, NOX inhibitor project, cell-based, HEK293-NOX4, tetracycline-induced, Amplex Red fluorescence (AID 1160); settings: 45 min, higher = more signal, called active from +8 up or from −8 down
# Chain of NADPH oxidase 4 (Homo sapiens) (Q9NPH5 whole entry, looked up): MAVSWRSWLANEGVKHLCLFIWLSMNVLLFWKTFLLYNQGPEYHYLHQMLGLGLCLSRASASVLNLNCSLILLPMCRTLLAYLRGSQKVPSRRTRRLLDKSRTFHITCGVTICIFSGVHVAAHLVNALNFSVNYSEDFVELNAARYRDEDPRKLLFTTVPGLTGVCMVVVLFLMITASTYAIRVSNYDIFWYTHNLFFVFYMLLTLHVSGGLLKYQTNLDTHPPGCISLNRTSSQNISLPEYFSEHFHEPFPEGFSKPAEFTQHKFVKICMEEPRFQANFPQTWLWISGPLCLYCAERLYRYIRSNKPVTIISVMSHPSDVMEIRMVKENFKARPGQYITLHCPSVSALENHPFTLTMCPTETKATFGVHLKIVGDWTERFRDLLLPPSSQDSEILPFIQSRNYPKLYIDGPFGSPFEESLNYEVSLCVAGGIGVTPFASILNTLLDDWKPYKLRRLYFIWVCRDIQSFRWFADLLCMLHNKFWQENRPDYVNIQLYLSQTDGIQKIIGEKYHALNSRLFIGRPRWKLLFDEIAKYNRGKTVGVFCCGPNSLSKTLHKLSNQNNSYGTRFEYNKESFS
# [20] = target: NADPH oxidase 5 (Homo sapiens) (UniProt Q96PH1); test: NOX5-dependent H2O2 signal modulators, primary screen, NOX inhibitor project, cell-based, HEK293-NOX5, Amplex Red fluorescence (AID 1161); settings: HEK293-NOX5, ionomycin, 45 min, higher = more signal
# Chain of NADPH oxidase 5 (Homo sapiens) (Q96PH1 whole entry, looked up): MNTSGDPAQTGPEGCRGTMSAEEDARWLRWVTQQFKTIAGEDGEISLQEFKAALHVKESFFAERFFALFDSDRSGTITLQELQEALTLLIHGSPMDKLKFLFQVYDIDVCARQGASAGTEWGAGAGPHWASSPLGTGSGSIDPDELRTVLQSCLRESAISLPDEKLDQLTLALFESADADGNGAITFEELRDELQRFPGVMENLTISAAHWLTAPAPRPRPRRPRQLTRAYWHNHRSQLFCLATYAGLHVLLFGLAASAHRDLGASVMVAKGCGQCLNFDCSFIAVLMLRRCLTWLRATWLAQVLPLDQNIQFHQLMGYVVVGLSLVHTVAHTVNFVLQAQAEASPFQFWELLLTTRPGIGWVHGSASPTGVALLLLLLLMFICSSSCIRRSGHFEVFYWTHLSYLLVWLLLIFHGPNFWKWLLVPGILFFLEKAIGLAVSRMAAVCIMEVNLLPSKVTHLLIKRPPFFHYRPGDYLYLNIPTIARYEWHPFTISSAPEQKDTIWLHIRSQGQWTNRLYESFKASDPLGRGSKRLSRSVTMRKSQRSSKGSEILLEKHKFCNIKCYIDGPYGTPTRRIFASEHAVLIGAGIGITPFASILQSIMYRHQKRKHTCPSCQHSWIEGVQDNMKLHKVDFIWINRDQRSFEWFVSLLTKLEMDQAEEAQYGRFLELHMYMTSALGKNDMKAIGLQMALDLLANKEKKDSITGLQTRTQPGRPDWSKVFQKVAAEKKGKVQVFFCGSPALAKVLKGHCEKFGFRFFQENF
Compound,composite z-score [1],z-score [2],z-score [3],z-score [4],z-score [5],composite z-score [6],composite z-score [7],composite z-score [8],composite z-score [9],composite z-score [10],z-score [11],composite z-score [12],z-score [13],z-score [14],z-score [15],z-score [16],z-score [17],z-score [18],z-score [19],z-score [20]
CCCN1C(=O)[C@@]2(c3ccc([N+](=O)[O-])cc3)CC(=O)N(CC34CC5CC(CC(C5)C3)C4)[C@@H]2c2ccc(CO)cc21,-0.347,-0.0818 (inactive),0.312 (inactive),0.272 (inactive),1 (inactive),-0.192,0.0588,-1.21,0.019,0.102,-0.803 (inactive),0.334,0.336 (inactive),0.0149 (inactive),0.519 (inactive),-0.312 (inactive),-0.574,0.658 (inactive),0.148 (inactive),0.631
COC(=O)C[C@H]1O[C@@]2(C[C@@H]1[Si](C)(C)C)C(=O)N(C)c1ccccc12,0.0074,-1.43 (inactive),-0.355 (inactive),2.3 (inactive),-0.923 (inactive),0.327,-0.0468,0.185,0.117,1.44,3.12 (inactive),0.14,-1.14 (inactive),-0.694 (inactive),-1.23 (inactive),-1.92 (inactive),0.953,-0.465 (inactive),0.764 (inactive),1.21
C[C@@H]1ON(c2ccccc2)[C@H](c2ccccc2)[C@H]1C(=O)O,-0.0071,0.343 (inactive),-0.525 (inactive),0.308 (inactive),0.411 (inactive),0.0265,0.134,0.404,-0.115,1.01,-0.0929 (inactive),0.106,0.348 (inactive),-0.299 (inactive),-0.142 (inactive),-0.136 (inactive),0.0366,-0.436 (inactive),0.24 (inactive),0.46
C[C@@H]1NC(=O)C([C@@H](C)OCc2ccccc2)NC(=O)[C@@]23C(=O)N[C@@H](Cc4ccccc4)C2[C@H](C)[C@@]2(C)O[C@H]2C3/C=C/C/C=C\CNC1=O (stereo not given in full),0.0076,-0.371 (inactive),0.571 (inactive),-0.507 (inactive),0.428 (inactive),-1.07,-0.25,0.0772,0.0936,1.12,-0.999 (inactive),-0.147,2.36 (inactive),-0.169 (inactive),0.604 (inactive),0.182 (inactive),-0.093,0.715 (inactive),-0.942 (inactive),0.467
CC1CC/C=C\[C@H]2OC34C=CCN(C(C)(C)C)C(=O)[C@H]3N(CCCO)C(=O)[C@@H]4C2C(=O)O1 (stereo not given in full),-0.0437,-0.032 (inactive),1.08 (inactive),0.203 (inactive),-0.539 (inactive),-0.561,-0.128,0.62,2.01,-0.757,0.0581 (inactive),-0.0954,-0.022 (inactive),0.571 (inactive),-0.857 (inactive),0.235 (inactive),0.337,0.78 (inactive),-2.14 (inactive),1.25
COC(=O)C(CC#Cc1ccc2c(c1)[C@]1(C(=O)N2)[C@H](C(=O)N2CCc3cc(OC)c(OC)cc3C2)[C@H]2C(=O)O[C@H](c3ccccc3)[C@H](c3ccccc3)N2[C@@H]1c1ccccc1OCCO)C(=O)OC,0.345,-2.91 (inactive),-0.375 (inactive),-0.168 (inactive),0.214 (inactive),1,0.0561,0.885,1.15,1.99,0.113 (inactive),0.0429,2.85 (inactive),1.76 (inactive),0.848 (inactive),1.08 (inactive),-0.416,2.02 (inactive),0.405 (inactive),1.9
COc1ccc([Si](C)(C)[C@@H]2[C@@H](CC(=O)N(CCO)Cc3ccccc3)O[C@]3(C(=O)N(Cc4ccc(N5C(=O)c6cccc7cccc5c67)cc4)c4ccccc43)[C@H]2C)cc1,0.0547,-4.28 (inactive),-0.298 (inactive),0.12 (inactive),-0.204 (inactive),0.22,-0.0112,0.37,0.0705,1.8,-0.414 (inactive),0.004,7.3 (inactive),2.33 (inactive),0.296 (inactive),1.14 (inactive),0.487,1.28 (inactive),-0.496 (inactive),2.72
CC(C)(C)N1CC=CC23O[C@@H]4/C=C\CCCOC(=O)C4[C@H]2C(=O)N(CCCO)[C@@H]3C1=O (stereo not given in full),-0.285,0.317 (inactive),1.68 (inactive),-0.0697 (inactive),-0.764 (inactive),-0.773,-0.0112,0.585,0.645,0.941,-0.455 (inactive),0.0927,0.46 (inactive),0.223 (inactive),-0.772 (inactive),0.429 (inactive),0.0241,1.63 (inactive),0.724 (inactive),2.51
COC(=O)[C@@]1(Cc2ccc(OC)cc2)[C@H]2c3cc(C(=O)N4CCCC4)n(Cc4ccc(C(F)(F)F)nc4)c3C[C@H]2CN1C(=O)c1ccccc1,0.426,-2.36 (inactive),0.361 (inactive),-0.372 (inactive),0.945 (inactive),-0.012,0.225,0.866,0.52,-0.246,-2.07 (inactive),-0.0647,6.38 (inactive),4.52 (inactive),0.746 (inactive),3.37 (inactive),-0.249,0.101 (inactive),0.564 (inactive),0.63
